Assay outcomes as filed in PubChem BioAssay.
A selection: hits, their analogues and other compounds. The true share with any hit is near 19%.
HT1080-NT tox: kills 2HG-producing HT-1080-NT fibrosarcoma cells. Potency, µM (highest dose often 46.1 µM), for inactives: at the highest dose activity, negative = less viability, actives largely listed as cytotoxic. HT-1080-NT fibrosarcoma viability, CellTiter-Glo ATP luminescence, 48 h. 1.6% of 360,000 active;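 further: NT is the 2HG producing partner of a matched IDH1 knockdown line; potency means the concentration at half of the fitted maximal effect; 0% = DMSO-treated cells and -100% = media-only wells without cells; nearly all actives have a fitted effect of over 55% in size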
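Read-out is CellTiter-Glo luminescence after 10 minutes at room temperature, following 48 hours' compound treatment of HT-1080-NT cells (750 cells/well, RPMI, 5% FBS, 37 degrees C).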
IL1B secr inh: blocks inflammasome-driven IL-1 beta release; activity change, % at 57.5 µM; THP-1 LPS/ATP IL-1B secretion, AlphaLISA, 16 h; active compounds read low; 4.7% of 360,000 active; AID 743279; in the data active means activity change below about -50%; inconclusive means mostly about -30% to -49%
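THP-1 cells pretreated 1 hr with compounds (up to 57.5 uM final), then stimulated with LPS (250 ng/mL final) plus ATP (1.25 mM final); secreted IL-1B measured by AlphaLISA after 16 hr, decreased signal indicating inhibition.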
HT1080 IDH1KD tx: kills HT-1080 cells with IDH1 knockdown; HT-1080 IDH1 knockdown viability, ATP luminescence, 48 h; Potency, µM (highest dose often 46.1 µM), without a hit: top-dose activity, negative = toxicity, actives largely listed as cytotoxic; 2% of 360,000 active; AID 686971;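 further: potency means the concentration at half of the fitted maximal effect; 0% = DMSO wells and -100% = cell-free medium wells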
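HT-1080-IDH1KD cells (IDH1 knocked down), 750/well in RPMI with 5% FBS, treated with compound 48 h at 37 degrees C. Viability by CellTiter-Glo luminescence, normalised to DMSO and no-cell wells; concentration-response curves classed.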
TDP1 cell CPT: growth inhibition of DT40 Tdp1-/-;hTDP1 cells with camptothecin (screen for TDP1 inhibitors); chicken DT40 Tdp1-/-;hTDP1 cells + 20 nM CPT, ATP luminescence, 48 h; Potency, µM (top dose mostly 46.2 µM), for the others: top-dose activity change, negative = growth inhibition, most hits filed as inhibitors; 12% of 420,000 active; AID 686979; further: potency means the concentration at half of the fitted maximal effect; nearly all actives have a fitted effect of over 55% in size
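Chicken DT40 Tdp1-/- cells complemented with human TDP1, 400 cells/well, exposed to compounds plus 20 nM camptothecin for at least 48 h at 37 C; viability read as ATP content by CellTiter-Glo luminescence.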
TDP1 cell noCPT: qHTS for Inhibitors of human tyrosyl-DNA phosphodiesterase 1 (TDP1): qHTS in cells in absence of CPT. DT40 Tdp1-/- hTDP1 cells, no CPT, ATP luminescence, 48 h. Potency, µM (top dose mostly 46.2 µM), for the others: at the highest dose activity change, negative = growth inhibition, usual class: inhibitors. 15% of 420,000 active. AID 686978, 2013; further: potency means the concentration at half of the fitted maximal effect; nearly all actives have a fitted effect of over 55% in size
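DT40 Tdp1-/-;hTDP1 cells, no CPT (DMSO vehicle only), 400 cells/well; compounds pin-transferred; ≥48 hr, 37 °C; CellTiter-Glo 30 min RT dark, luminescence read.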
ELG1 DNA repair: inhibitors of ELG1-dependent DNA repair in HEK293T cells; HEK293T ELG1-luciferase reporter, luminescence, 16 h; DNA damage induced by 5-fluorouridine; Potency, µM (series often up to 46.1 µM), for the others: top-dose activity change, negative = inhibition, actives largely listed as inhibitors; 2.3% of 330,000 active; further: potency means the concentration at half of the fitted maximal effect; nearly all actives have a fitted effect of over 55% in size
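Overnight (16 hr) co-exposure of 2,000 cells/well to 5-fluorouridine and compound at 37 °C preceded detection. Luciferase was quantified via ONE-Glo luminescence; loss of signal denotes inhibition.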
* marks the source's active call; other numbers are inactive results; ? = inconclusive; . = not tested or not shown; [ ] = remark or other dose. Unless noted, the call rests on the fitted dose curve; in most records, active means well fitted curve in the direction sought with a large enough effect; inconclusive means small, poorly fitted or top-dose-only effect, or another doubt; inactive means no such curve, though single readings can be large; an effect the other way counts as inactive or inconclusive. Unless noted, on the % scale 0 is the no-effect control and ±100 the full control effect.

SMILES	HT1080-NT tox	IL1B secr inh	HT1080 IDH1KD tx	TDP1 cell CPT	TDP1 cell noCPT	ELG1 DNA repair
CC(Oc1ccccc1)C(=O)NCC1Cc2cc(F)cc(-c3ccccn3)c2O1 (stereo not drawn)	.	.	.	9.7%[9.04 µM]	-22.2%	.
CN1CCN(c2ccc(C(CC(N)=O)NC(=O)c3ccccc3)cc2[N+](=O)[O-])CC1 (stereo not drawn)	5.8%	14.8	6.5%	4.5%	-22.4%	0.4%
Cc1cc(Cl)c(S(=O)(=O)NC2CCCC2)cc1OCC(N)=O	0.2%	-4.3	4.1%	-1.5%	-28.8%	-3.5%
C=CS(=O)(=O)O	.	.	.	15.7%	13.0%	.
CCCCCOc1ccc(Cn2ccnc2)cc1[N+](=O)[O-]	-20.8%	-10.7	-1.9%	?	?	?
CCn1c(SCC(=O)Nc2oc(-c3ccccc3)c(-c3ccccc3)c2C#N)nnc1-c1ccco1	-8.4%	-14.0	-14.0%	?	-29.5%	-0.7%
O=C(CCN1C(=O)c2ccccc2Sc2ncccc21)Nc1ccc(F)cc1F	.	.	.	-4.2%	-25.1%	.
CC(=O)Nc1cccc(-c2cc(NC(C)=O)c3ncc(-c4cccc(C(F)(F)F)c4)n3c2)c1	-25.0%	-2.7	0.0%	25.9µM*	23.1µM*	.
O=C(COC(=O)C1CC(O)CN1S(=O)(=O)c1ccc(Cl)cc1)c1ccccc1 (stereo not drawn)	8.0%	7.2	4.8%	3.2%	-8.0%	11.4%
O=[N+]([O-])c1ccc(N/N=C/c2ccc[nH]2)cc1	-4.5%	-76.8*	-22.2%	?	23.1µM*	28.3%
COc1ccc(-c2ccnc3c(C(=O)O)cnn23)cc1	19.1%	-11.5	0.4%	-1.5%	4.1%	9.9%
NC(Cc1ccc(F)cc1)c1csc(NC(=O)NC(c2ccccc2)c2ccccc2)n1 (stereo not drawn)	18.4µM*	-53.2*	16.4µM*	14.6µM*	13µM*	.
COc1ccc(NC(=O)CC23CC4CC(CC(Br)(C4)C2)C3)c(OC)c1	3.9%	18.5	13.3%	14.8%	-1.6%	7.8%
O=c1[nH]c(=S)c2[nH]c(=S)n(-c3ccccc3)c2[nH]1	17.5%	13.2	15.5%	39.2%	0.7%	.
COc1ccc(N2C(=O)CN(Cc3cc(OC)c(OC)c(OC)c3)C2=S)cc1	-2.1%	8.2	-23.0%	16.4µM*	23.1µM*	?
CC(=O)OC1CC(O)C(C)(C)C2CC(OC(C)=O)[C@]3(C)C(CC[C@@]4(C)C(c5ccoc5)OC(=O)C5OC534)[C@]12C (stereo partly drawn)	.	.	.	4.6%	10.1%	.
CCC1NC(=O)c2cccnc2-n2c1nc1ccc(F)cc1c2=O (stereo not drawn)	3.7%	-10.3	9.5%	-6.0%	-9.6%	.
O=C1COc2ccc(-c3cc(-c4ccccc4)c4c(n3)-c3ccccc3OC4)cc2N1	.	.	.	13µM*	9.2µM*	.
COc1ccc(CCNS(=O)(=O)c2cccc(C(=O)O)c2)cc1OC	8.0%	13.3	7.8%	20.6µM*	16.4µM*	7.6%
CC(C)CC(N)C(=O)NC(C)C(=O)O (stereo not drawn)	.	.	.	-21.0%	-1.6%	.
c1ccc(Nc2nc3ccccc3[nH]2)nc1	0.5%	-80.5*	-8.7%	?	?	?
CCOc1ccccc1C(=O)N1CCc2cc(OC)c(OC)cc2C1COc1ccc2c(C)cc(=O)oc2c1 (stereo not drawn)	.	.	.	?	9.2µM*	.
Cc1ccc(C)c(C2C(C#N)=C(N)Oc3cc(C)oc(=O)c32)c1 (stereo not drawn)	15.2%	6.7	13.8%	0.0%	-3.1%	2.7%
CC(C)c1ccc(NC(=O)CSc2nnc(CN3CCOCC3)n2C)cc1	8.8%	-12.1	-1.0%	1.1%	-4.1%	8.7%
Fc1ccc(CN2CCc3nc(N4CCN(c5ccccc5F)CC4)ncc3C2)c(F)c1	.	.	.	-15.7%	0.6%	.
CCOc1cccc(C(=O)Nc2cccc(-c3nc4ncccc4o3)c2C)c1	-9.4%	-63.3*	-5.5%	-8.4%	?	?
